# Source: PubChem (National Center for Advancing Translational Sciences (NCATS))
# JMJD2A Tudor – blocks the human JMJD2A Tudor domain | 390,000 tested, 4.4% active | AlphaScreen JMJD2A-Tudor / H3K4me3 peptide binding | Potency, µM (highest dose often 114 µM), hits mostly inhibitors | AID 504339 | O75164; note: nearly all actives have a fitted effect of over 50% in size
# BAZ2B inh – inhibitors of human BAZ2B bromodomain. Q9UIF8. AlphaScreen BAZ2B-H3K14Ac peptide displacement. Potency, µM (titrated, usually from 114 µM), hits mostly inhibitors. 360,000 tested, 4.4% active. AID 504333; note: nearly all actives have a fitted effect of over 60% in size
#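 AlphaScreen luminescence quantifies BAZ2B engagement of H3K14Ac peptide; the protein and biotinylated peptide are both at 50 nM final, buffer PBS pH 7.4 with 0.01% Tween-20, all steps at room temperature.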
# PLK1 PBD inh – blocks phosphopeptide binding to human PLK1 polo-box domain; P53350; Plk1 PBD binding of FITC phosphopeptide, fluorescence polarization; Potency, µM, usual class: inhibitors; 360,000 tested, 2.8% active; note: series mostly up to about 57 µM; nearly all actives have a fitted effect of over 65% in size
# VDR inhibitor – blocks the human vitamin D receptor | P11473 | VDR-SRC2-3 peptide fluorescence polarization, 2 h | Potency, µM, actives largely listed as inhibitors | 400,000 tested, 0.93% active
#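 Reagent solutions, kept cold and dark, are dispensed first; compounds are then pinned in at 23 nl, plates briefly spun, and incubated 2 h at ambient temperature. Inhibition of VDR–SRC2-3 peptide binding is read by fluorescence polarization.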
# G9a block – inhibitors of human histone lysine methyltransferase G9a; Q96KQ7; G9a H3K9 monomethylation, AlphaScreen, 2 h; Potency, µM (top dose mostly 102 µM), hits mostly inhibitors; 350,000 tested, 8.8% active; note: nearly all actives have a fitted effect of over 75% in size
#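 Using a bead-based AlphaScreen, monomethylated H3K9 product from 2 h room-temperature reactions (G9a 20 nM, peptide 500 nM, SAM 20 uM) was detected with 0.5 ug/mL rabbit anti-H3K9me1 antibody.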
# HP1b binding inh – blocks HP1-beta chromodomain binding to methylated histone tails; AlphaScreen HP1-beta / biotin-H3K9me3 peptide binding; P83916; Potency, µM (doses to about 114 µM), most hits filed as inhibitors; 390,000 tested, 0.56% active; AID 540317; note: nearly all actives have a fitted effect of over 70% in size
#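 HP1-beta protein (50 nM final) preincubated 30 min at room temperature with biotinylated H3(1-18)K9me3 peptide (50 nM) in PBS pH 7.4, 0.01% Tween-20, then compound added for 30 min. AlphaScreen streptavidin donor/nickel chelate acceptor beads (10 ug/mL final), 30 min dark, luminescence read.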
# Numbers stand for hits; n = inactive; u = inconclusive; x = not tested or not shown; ! = not active in a repeat; [ ] = another dose, or the depositor's remark. Compounds with a hit are over-represented: about 11% of the library has one in this group of screens. Calls come from the whole dose curve; as a rule, active = well fitted curve in the direction sought with a large enough effect; inconclusive = small, poorly fitted or top-dose-only effect, or another doubt; inactive = no such curve, though single readings can be large; an effect the other way counts as inactive or inconclusive.
SMILES,JMJD2A Tudor,BAZ2B inh,PLK1 PBD inh,VDR inhibitor,G9a block,HP1b binding inh
CC1(C)CC(=O)c2sc(NS(=O)(=O)c3ccc(F)cc3)nc2C1,n,n,n,n,79.4µM,n
COc1ccc(/C=N\NC(=O)C2=NNC(=O)C2C)cc1 (stereo not drawn),u,u,n,n,n[0.0925 µM],n
CCc1ccc(CNC(=O)CCc2nnc(Cc3cccc(C(F)(F)F)c3)o2)nc1,n,n,n,n,n,n
CC(C)(C)Cc1nnc(NC(=O)Cc2cccs2)s1,n[11.4 µM],n,18.9µM,n,n,u
Cc1cccc(C)c1NC(=O)C1c2cccc[n+]2CC(=O)N1Cc1cccs1 (stereo not drawn),n,x,n,n,50µM,n
Cc1nc2cnc(N(C)C)nc2n(Cc2cccs2)c1=O,x,x,x,n,n[12.7 µM],x
Nc1ccc(C=Cc2ccc(N)cc2)cc1,x,x,n,x,x,x
C[C@@H]1NC(=O)[C@H](CCCN=C(N)N)NC(=O)c2cc([N+](=O)[O-])cc(I)c2OCC[C@@H](C(=O)NC(CC(=O)O)C(N)=O)NC1=O (stereo partly drawn),x,n,x,x,40µM,x
COc1ccc(NC(=O)Cc2csc(NC(=O)Nc3ccccc3OC)n2)cc1,x,x,n,x,x,x
CCCCn1nc(NC(=O)c2cccc(Cl)c2)c2cc3cccc(C)c3nc21,n,n,x,n,n,n
C#CCOCCOCCOCCNc1nc(N2CCN(C(=O)[C@H]([C@@H](C)CC)n3cc([C@@H](N)CC(C)C)nn3)CC2)nc(N2CCN(C(=O)[C@H](Cc3ccc(O)cc3)n3cc([C@@H](N)C(C)CC)nn3)CC2)n1 (stereo partly drawn),u,79µM,n,n,n[12.7 µM],n
CC(C)(C)c1ccc(C(=O)NCCCNC(=O)c2ccccn2)cc1,n,n,n,n,n,n
COc1ccc(CC(=O)OCC(=O)NCCc2ccccc2)cc1OC,n,n,n,n,n,n
C=C(C)CSc1nc2sc3c(c2c(=O)n1C1CCCCC1)CCN(C)C3,u,u,n,n,x,n
CC(c1ccco1)N(C(=O)c1ccccc1NS(=O)(=O)c1cccc([N+](=O)[O-])c1)c1ccccn1 (stereo not drawn),n,n,n,n,79.4µM,n
CCc1nnc(NC(=O)c2nc(S(=O)(=O)Cc3ccc(C)cc3)ncc2Cl)s1,14µM!,u,24µM,22µM,45µM!,n
Cc1cccc(NC(=O)C(Cc2ccccc2)NS(=O)(=O)c2ccc3c(c2)c(=O)n(C)c(=O)n3C)c1 (stereo not drawn),n,89µM,x,n,n,n
Cc1c(NC(=O)Nc2cccc(Cl)c2)c(=O)n(-c2ccccc2)n1C,n,n,n,n,n,n
CNCc1ccc(OCc2ccccc2)c(OC)c1,n,n,n,n,u,n
Cc1ccc(NC(=O)CSc2nc3ncccc3[nH]2)cc1F,n,n,x,n,n,n
Cc1ccc(Cl)cc1N1CCN(C(=O)c2ccc3nc(N4CCC(C)CC4)sc3c2)CC1,n,n,x,n,n,n
COc1ccc(-c2nc(N=Nc3ccc(O)cc3)n[nH]2)cc1,u,u,n,n,n,n
CC(C)OC(=O)CSc1nnc(CNc2nc(-c3ccccc3)cs2)n1C,n,u,u,n,45µM,n
CCOC(=O)C1(C)/C(=N/Nc2ccccc2OC)C(=O)C(=O)N1c1ccccc1 (stereo not drawn),25µM,40µM,n,n,4.5µM,40µM
Brc1ccc(C2Nc3cccc4cccc(c34)N2)cc1,u,x,n,n,x,u
SMILES,JMJD2A Tudor,BAZ2B inh,PLK1 PBD inh,VDR inhibitor,G9a block,HP1b binding inh
CC(=O)OCC1=C(C(=O)O)N2C(=O)[C@@H](NC(=O)Cc3cccs3)[C@H]2SC1,79.4µM,50.1µM,u,u,7.52µM!,n
Cc1cc(C)cc(NC(=O)COc2ccc(C(=S)N3CCOCC3)cc2)c1,n,n,n,n,u,n
CCN1CCN(CC(O)COc2cccc(OC)c2)CC1 (stereo not drawn),n,n,n,n,56µM,n
CN(CC(=O)Nc1ccccc1Cl)C(=O)CSc1nncn1C,n,n,n,n,u,n
Cc1ccc(NC(=O)COC(=O)COc2cccc3c2OC(C)(C)C3)c(C)c1,n,n,n,n,n[2.33 µM],n
O=C(CCS(=O)(=O)Cc1ccccc1F)NCc1ccccc1Cl,n,n,n,n,n,n
CCOC(=O)c1c(CC(C)C)csc1NC(=O)C(C)C,n,n,n,n,n,n
FC(F)(F)c1nc2ccccc2[nH]1,n,n,n,n,n,n
CC(C)/C=N/NC(=O)c1ccc(Cl)cc1,u,n,26.7µM,u,n,n
CCc1nc(N2CCN(Cc3ccc4c(c3)OCO4)CC2)c2oc3ccccc3c2n1,u,71µM,n,n,u,u
COc1ccc(CCN(C)C(=O)C2CCCN(C3CCN(Cc4ccccc4)CC3)C2)cc1OC (stereo not drawn),7.9µM,35µM,n,n,32µM,22µM
CCOC(=O)c1cc(C(=O)Nc2sc3c(c2C#N)CCCC3)nn1C,n,n,21.2µM,u,11.2µM,n
CCCCC1=CC2=CC(=O)C(C)(OC(=O)c3cnc4ccccc4n3)C(=O)C2=CO1 (stereo not drawn),x,79.4µM,x,n,u,x
Cc1ccccc1CS(=O)(=O)Cc1ccc(C(=O)NCc2ccccn2)o1,n,50.1µM,n,n,n[0.501 µM],n
CCOc1cc(C(=O)OCC(=O)NCc2ccco2)cc(OCC)c1OCC,56µM,28µM,n,n,50µM,u
O=C(O)C1Sc2[nH]c(=O)sc2C2c3ccc(O)cc3OC(=O)C12 (stereo not drawn),n,n,30µM,n,40µM,u
COCCn1nnnc1SCC(=O)Nc1ccc2c(c1)OCO2,n,n,n,n,x,n
O=C(O)c1cc2ccc3cccc4ccc(c1)c2c34,n,u,n,n,n,n
COc1ccccc1/C=C/C=N/n1c(-c2ccccn2)n[nH]c1=S,8.9µM,14µM,n,n,1.6µM,n
N#C/C(=C\c1cccn1S(=O)(=O)c1cccc(C#N)c1)S(=O)(=O)c1ccc(F)cc1,x,x,n,x,x,x
COc1ccc(OC)c(Nc2nc(NCCO)c3ccccc3n2)c1,45µM,50µM,n,n,x,n
COc1ccc(Oc2cc(C(F)(F)F)nc(N(C)C)n2)cc1,n,n,n,n,n,n
CCN1CCN(c2cc(C)c3cc(NC(=S)N4CCCC(C)C4)ccc3n2)CC1 (stereo not drawn),u,n,n,n,45µM,n
COc1ccc(S(=O)(=O)N2CCOC2CNC(=O)C(=O)NCCCN2CCOCC2)cc1C (stereo not drawn),n,n,n,n,x,n
Cc1cccc(-c2nc(Nc3cccc(O)c3)c3ccccc3n2)c1,n,n,n,n,n,n
O=[N+]([O-])c1cccc(COc2ccc(CN3CCCCC3)cc2)c1,n,x,n,n,x,n
CN(Cc1ccc(OCC(O)CN(C)Cc2ccccc2)cc1)Cc1nccn1C (stereo not drawn),n,u,n,n,n,n
